Assay outcomes as filed in PubChem BioAssay.
12-LOX inh: blocks human arachidonate 12S-lipoxygenase; P18054; purified 12hLO, xylenol orange hydroperoxide absorbance; Potency, µM (top dose mostly 108 µM), inactives show at the top dose activity change, negative = inhibition, usual class: inhibitors; 1.1% of 580,000 active
Target sequence (P18054 whole entry, looked up): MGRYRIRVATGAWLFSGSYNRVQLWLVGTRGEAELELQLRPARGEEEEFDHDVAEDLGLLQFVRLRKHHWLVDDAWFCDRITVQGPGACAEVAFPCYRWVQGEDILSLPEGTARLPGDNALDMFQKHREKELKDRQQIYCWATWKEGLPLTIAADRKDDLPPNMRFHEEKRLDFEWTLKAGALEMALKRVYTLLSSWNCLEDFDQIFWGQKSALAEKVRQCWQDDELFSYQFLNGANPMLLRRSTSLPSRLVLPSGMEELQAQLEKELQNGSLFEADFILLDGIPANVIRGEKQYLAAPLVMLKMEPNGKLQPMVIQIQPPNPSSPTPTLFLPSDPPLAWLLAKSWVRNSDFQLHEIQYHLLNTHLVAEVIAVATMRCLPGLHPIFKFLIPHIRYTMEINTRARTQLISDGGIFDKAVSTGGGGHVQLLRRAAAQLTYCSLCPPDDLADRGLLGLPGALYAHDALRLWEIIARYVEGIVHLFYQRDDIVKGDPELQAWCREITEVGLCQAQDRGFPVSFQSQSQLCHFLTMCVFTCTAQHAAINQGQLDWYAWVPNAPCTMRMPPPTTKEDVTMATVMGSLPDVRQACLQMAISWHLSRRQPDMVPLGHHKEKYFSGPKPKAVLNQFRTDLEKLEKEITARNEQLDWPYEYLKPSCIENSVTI
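Purified human 12hLO at 150 nM in 25 mM Hepes, 0.01% Triton X-100, pH 7.0, preincubated 15 min at room temperature with compound. Reaction started with 40 uM arachidonic acid, 30 min at room temperature. Hydroperoxide measured by Fe-xylenol orange, 573/405 nm absorbance ratio.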
ELG1 DNA repair: inhibitors of ELG1-dependent DNA repair in HEK293T cells; HEK293T ELG1-luciferase reporter, luminescence, 16 h; DNA damage induced by 5-fluorouridine; Potency, µM (titrated, usually from 46.1 µM), without a hit: at the top dose activity change, negative = inhibition, most hits filed as inhibitors; 2.3% of 330,000 active; AID 504467; also: nearly all actives have a fitted effect of over 55% in size
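Cells (2,000 per well) received 5-fluorouridine plus test compound or DMSO and were incubated 16 hr at 37 °C, 5% CO2. Luciferase activity was read by luminescence 30 min after ONE-Glo addition; signal suppression marked inhibition of damage-induced ELG1 function.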
TDP1 cell noCPT: qHTS for Inhibitors of human tyrosyl-DNA phosphodiesterase 1 (TDP1): qHTS in cells in absence of CPT | AID 686978, 2013 | 15% of 420,000 active | DT40 Tdp1-/- hTDP1 cells, no CPT, ATP luminescence, 48 h | Potency, µM (top dose mostly 46.2 µM), inactives show at the highest dose activity change, negative = growth inhibition, most hits filed as inhibitors; also: nearly all actives have a fitted effect of over 55% in size
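Seeded 400 DT40-hTDP1 cells/well (vehicle DMSO, no 20 nM CPT); pinned compounds; ≥48 hr at 37 °C; CellTiter-Glo luminescence as viability measure.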
VP16 counter: Gal4-VP16 reporter inhibition counter-screen. Drosophila S2 Gal4-VP16 UAS-luciferase, luminescence, 20 h. Potency, µM (doses to about 53.6 µM), for inactives: at the top dose activity, negative = inhibition, usual class: inhibitors. 3.5% of 310,000 active. AID 2546;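 also: Gal4-VP16 expression switched on by copper sulfate through the metallothionein promoter; nearly all actives have a fitted effect of over 50% in size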
RORgamma inh: inhibitors of mouse ROR gamma transcriptional activity | 5.4% of 310,000 active | Drosophila S2 Gal4-RORgamma UAS-luciferase reporter, 20 h | Potency, µM (titrated, usually from 53.6 µM), inactives show at the top dose activity change, negative = inhibition, most hits filed as inhibitors; also: nearly all actives have a fitted effect of over 60% in size
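Schneider cells (Drosophila), stable Gal4 DBD–ROR gamma + UAS-luc; 1 hr cmpd preincubation; Cu2+ induction 700 uM final; 20 hr ambient; luminescence.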
TDP1 cell CPT: growth inhibition of DT40 Tdp1-/-;hTDP1 cells with camptothecin (screen for TDP1 inhibitors) | Potency, µM (top dose mostly 46.2 µM), without a hit: at the top dose activity change, negative = growth inhibition, usual class: inhibitors | chicken DT40 Tdp1-/-;hTDP1 cells + 20 nM CPT, ATP luminescence, 48 h | 12% of 420,000 active; also: nearly all actives have a fitted effect of over 55% in size
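Cell growth measured by CellTiter-Glo luminescence after a minimum 48 h, 37 C compound exposure with 20 nM CPT in Tdp1-knockout DT40 cells stably expressing hTDP1, seeded 400/well; qHTS titration format.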
The depositor's hits bear a star; ? = inconclusive; . = no result given; [ ] = remark or other dose. An excerpt weighted towards active compounds, which were near 15% of everything screened. Calls follow the shape of the dose curve; as a rule, active = well fitted curve in the direction sought with a large enough effect; inconclusive = small, poorly fitted or top-dose-only effect, or another doubt; inactive = no such curve, though single readings can be large; an effect the other way counts as inactive or inconclusive. % is scaled to controls: 0 for no effect and ±100 for the full control effect; potency is read from the fitted curve at half-maximal effect.

SMILES | 12-LOX inh | ELG1 DNA repair | TDP1 cell noCPT | VP16 counter | RORgamma inh | TDP1 cell CPT
COc1ccc(CNC(=O)C2(C)Cc3c(-c4ccccc4)ccnc3O2)cc1OC (configuration not stated) | -3% | . | ? | . | . | ?
FC(F)(F)c1cccc(NC(=S)NC(c2ccccc2)c2ccccc2)c1 | 35µM* | -17% | 5.2µM* | 6.3µM* | 7.1µM* | 3.7µM*
Cc1cc2c(=O)n(C)c(SCC(=O)Nc3cccc(O)c3)nc2s1 | 10% | 0% | -29% | 4% | -7% | ?
O=C(c1ccccc1)c1ccc(C(=O)N2CCN(c3ccc(O)cc3)CC2)cc1 | ? | ? | -30% | . | . | -27%
COc1cccc(CN2CCN(C(=O)c3cc(-c4ccccn4)nc4ccc(Cl)cc34)CC2)c1 | 0% | 0% | 18µM* | 0% | -17% | ?
COc1ccc(NC(=O)c2ccc(Cc3ccc(C)cc3)o2)cc1 | 4% | -19% | ? | 2% | 29% | ?
COc1ccc(C(=O)NC(=S)Nc2cccc3cc(O)ccc23)cc1OC | 10µM* | ? | -3% | -10% | -33% | -23%
C=C(C)C1Cc2c(C)nn(-c3nc(C)cc(C)n3)c2C1 (configuration not stated) | ? | -9% | 4.6µM* | 2µM* | 0.35µM* | 2.3µM*
COc1ccc(N2C(=O)CN(C3CCCCC3)[C@H]3CS(=O)(=O)C[C@H]32)cc1 | 10µM* | . | . | . | . | .
Cc1nc2c(-c3ccc(F)cc3)c(C)nn2c(C)c1CCC(=O)N1CCN(c2ccccc2)CC1 | -18% | -1% | ? | 4% | -24% | 18µM*
Cc1ccc(C)c(S(=O)(=O)N2CCN(C(=O)CCNC(=O)c3ccc(Br)cc3)CC2)c1 | -27% | ? | 21µM* | . | . | 23µM*
Cc1ccc(Nc2ncnc(N)c2[N+](=O)[O-])cc1Cl | -46% | . | . | . | . | .
Cc1cc(C(=O)CSc2n[nH]c(N)n2)c(C)n1-c1ccc(F)cc1 | 0% | ? | ? | 8% | 7% | 21µM*
O=C(Oc1cccc2cccnc12)c1cccc([N+](=O)[O-])c1 | ? | 11% | 0.73µM* | 3.2µM* | 3.5µM* | 0.92µM*
O=C(Nc1ccc2c(c1)nc1n2CCN(Cc2ccccc2)C1)NC1CCCCC1 | -29% | ? | 21µM* | 16% | ? | ?
c1ccc(-c2nc3ccccn3c2-c2ccccc2)cc1 | -10% | . | 12µM* | . | . | ?
CN1C(=O)C(C)(C)c2cc(S(=O)(=O)NCC3CCC(C(=O)NCc4ccccc4)CC3)ccc21 (configuration not stated) | 7% | 4% | 16µM* | -23% | 22% | ?
CN1CCN(c2nc3c(c(=O)[nH]2)CCN(Cc2ccccc2Cl)CC3)CC1 | 28% | . | . | . | . | .
CCOC(=O)c1sc(Nc2ccccc2C)nc1C | 39% | . | . | . | . | .
CCOCC(=O)N1CCC(N2C(=O)C(O)C23CCCCC3)CC1 (configuration not stated) | 29% | . | . | . | . | .
O=C(Nc1ccc(S(=O)(=O)NCc2cccnc2)cc1)c1ccccc1Cl | -6% | -14% | 10µM* | ? | ? | 13µM*
COc1cc(CN2CCC3(CCN(CC4CC4)CC3)C(CO)C2)ccc1F (configuration not stated) | 49% | . | . | . | . | .
COc1ccc(NS(=O)(=O)c2cccc(NC(=O)c3ccc(Cl)nc3)c2)cc1 | -13% | ? | 3.3µM* | 2.8µM* | ? | 1.2µM*
Cc1ccc(C(=O)C2CCN(CCC#N)CC2)c(C)c1 | -4% | . | . | . | . | .
Cc1nc2ccccc2c(C)c1CC(=O)NCCc1ccccc1F | 18µM* | . | . | . | . | .
SMILES | 12-LOX inh | ELG1 DNA repair | TDP1 cell noCPT | VP16 counter | RORgamma inh | TDP1 cell CPT
NC(=S)NNC(=S)Nc1ccccc1 | ? | -6% | ? | -1% | ? | ?
CCCc1noc(-c2cn(C3CCN(C(=O)c4cccc(N(C)C)c4)CC3)nn2)n1 | -3% | . | . | . | . | .
CC(=O)NC(c1ccc(C(C)C)cc1)c1ccc2cccnc2c1O (configuration not stated) | -15% | ? | 1.3µM* | 2.8µM* | 3.5µM* | 2.6µM*
O=C(Nc1ccc(C23CC4CC(CC(C4)C2)C3)cc1)c1ccc(Br)cc1 | -2% | . | . | . | . | .
CC(Nc1ncnc2nc[nH]c12)c1ccccc1 (configuration not stated) | 9% | 0% | 13µM* | -13% | ? | 16µM*
CCOc1ccc(C(=O)NC(=S)Nc2cccnc2)cc1 | -26% | ? | -22% | 0% | -16% | -1%
O=C(CCc1ccccc1)N1CCc2c([nH]c3ccccc23)C1c1ccc(Cl)cc1 (configuration not stated) | -12% | . | 26µM* | . | . | 16µM*
CCOC(=O)c1c(C)[nH]c(C)c1S(=O)(=O)N1CCCC(C(=O)N2CCN(c3cccc(C)c3C)CC2)C1 (configuration not stated) | -24% | . | ? | . | . | 15µM*
O=C(CN1CCN(S(=O)(=O)c2ccc(Cl)cc2)CC1)Nc1ccc2c(c1)OCO2 | -24% | -14% | 29µM* | -8% | 30% | ?
O=C(Nc1ccc(N2CCCCCC2)cc1)c1ccc[nH]1 | 0% | ? | ? | . | . | ?
O=C(Nc1ccccc1F)C(c1ccccc1)c1ccccc1 | 0% | . | ? | . | . | -11%
CC1=C/C(=N/Nc2nc3ccccc3[nH]2)CC1 | -48% | . | . | . | . | .
COc1ccc(C(=O)/C=C/c2c(C)cc(C)cc2C)cc1 | -4% | . | . | . | . | .
O=[S+]([O-])(c1ccccc1)N1CCC2(CC(c3cccc(C(F)(F)F)c3)=NO2)C1 (configuration not stated) | 0%[6.33 µM] | . | . | . | . | .
OC(Cn1ccnc1)c1ccc(Cl)cc1Cl (configuration not stated) | 0% | 11% | -16% | -3% | -18% | -19%
Cc1cccc(C(=O)Nc2c(NC3CCCCC3)c3ccccc3oc2=O)c1 | -28% | . | . | . | . | .
Cc1nc2ccc(C(=O)N/N=C/c3cc([N+](=O)[O-])ccc3O)cc2[nH]1 | -16% | -6% | 9% | -11% | -8% | 1%
COCCCNC(=O)c1ccc(Cn2c(SCc3ccc(F)cc3)nc3cccnc32)cc1 | -14% | . | 15µM* | . | . | ?
O=C1CC(c2ccccc2)N(C(=O)CNC(=O)c2ccsc2)CCCCCCN1 (configuration not stated) | 1% | . | . | . | . | .
COCCNC(=O)[C@@H]1C[C@H](Oc2cccnc2)CN1C(=O)Cc1c[nH]c2ccccc12 | 37% | . | . | . | . | .
COc1cc2cc(C(=O)NCC(=O)Nc3ccc4c(c3)OCO4)n(C)c2c(OC)c1OC | 42% | . | . | . | . | .
COC(=O)c1sc(NC(=S)NC(=O)c2ccccc2C)nc1C | -19% | ? | ? | 16µM* | 6.3µM* | 2%
O=C1NCCOC(=O)[C@H](Cc2ccc(F)cc2)C/C=C\C[C@@H]1CC(=O)N(CCO)Cc1ccccc1 | ? | ? | 12µM* | . | . | 13µM*
CCOC(=O)C1=CC[C@H]2c3c(c4ccc(OC)cc4n3C)C(=O)C1N2S(=O)(=O)c1ccc(C)cc1 | -9% | -11% | 4.6µM* | . | . | 5.8µM*
Cc1cc(-c2cccs2)c(C#N)c(=S)[nH]1 | 0% | 0% | -7% | ? | 10µM* | -25%
